The values that follow come from PubChem BioAssay (NCI).

The panel holds about 79,000 compounds, 15% with a hit somewhere; the sample as a whole holds those more often. A number with no mark means an inactive call. Calls of active or inactive are those of the source. Cut-off read from the data, not from the text of the source: active = growth inhibition above about 70%; inactive = the rest.

The nature of assay [1]: NCI Yeast Anticancer Drug Screen. Data for the rad50 strain (AID 155).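 Note: 0% = growth of vehicle-only cultures of the same strain.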 Particulars: S. cerevisiae rad50 strain growth inhibition, active compounds read high. Put shortly:
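Compounds were tested on a yeast strain with an engineered DNA damage repair alteration; the reported value is growth inhibition normalised to vehicle treatment.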

Assay [2] is described as follows: NCI Yeast Anticancer Drug Screen. Data for the mec2-1 strain (AID 157). Conditions: S. cerevisiae mec2-1 strain, active compounds read high. In short, it runs like this:
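mec2-1 yeast strain, carrying an alteration in DNA damage repair or cell cycle control, was exposed to compounds; growth inhibition was measured relative to vehicle-treated controls.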

A short description of assay [3]: NCI Yeast Anticancer Drug Screen. Data for the sgs1 mgt1 strain (AID 161).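 Note: 0% = growth of cultures given vehicle only.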 Conditions: S. cerevisiae sgs1 mgt1 strain, active compounds read high. Put shortly:
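Compounds are added to genetically altered yeast, and growth is compared with cultures given vehicle alone to give percent inhibition.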

Assay [4] in a line: NCI Yeast Anticancer Drug Screen. Data for the cln2 rad14 strain (AID 165).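 Note: 0% = growth equal to vehicle treated cultures.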 Particulars: S. cerevisiae cln2 rad14 strain, active compounds read high. Put shortly:
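Yeast carrying cln2 and rad14 alterations (cell cycle control and DNA damage repair) were exposed to compounds. Growth inhibition was measured against vehicle-treated controls.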

Assay [5] in a line: NCI Yeast Anticancer Drug Screen. Data for the bub3 strain (AID 167). Conditions: S. cerevisiae bub3 mutant strain, active compounds read high. In short, it runs like this:
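Growth of a checkpoint-deficient yeast mutant is measured after compound exposure. Values represent inhibition relative to vehicle.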

Assay [6] can be described thus: NCI Yeast Anticancer Drug Screen. Data for the mlh1 rad18 strain (AID 175). Conditions: S. cerevisiae mlh1 rad18 strain growth inhibition, active compounds read high. In short, it runs like this: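 Growth inhibition of the yeast strain was measured after compound exposure and expressed relative to vehicle-treated controls. The strain carries defined defects in DNA damage repair.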

[7] abbreviates: at 5.0 µM (retest, dose inferred, filed as 0.5).
Where [8] appears, read: at 50.0 µM (retest, dose inferred, filed as 5.0).

As to `Cc1ccc(S(=O)(=O)NNC(=O)c2sc(-c3nc(C)c(C(=O)NNS(=O)(=O)c4ccc(C)cc4)s3)nc2C)cc1`, the growth inhibition was 2% in assay [1] (setting [7]); 98% (active) in assay [1] (setting [8]); 7.3% in assay [1] (at 50.0 µM); 2% in assay [2] (setting [7]); 99% (active) in assay [2] (setting [8]); 8% in assay [2] (at 50.0 µM). Moreover, the growth inhibition in assay [3] (setting [7]) is 5%; in assay [3] (setting [8]), 99% (active); in assay [3] (at 50.0 µM), 83.5% (active); in assay [4] (setting [7]), 8%; in assay [4] (setting [8]) it was 98% (active); in assay [4] (at 50.0 µM) it was -43.5%. In addition, the growth inhibition in assay [5] (setting [7]) is 8%; in assay [5] (setting [8]), 98% (active); in assay [5] (at 50.0 µM), 14.3%; in assay [6] (setting [7]), 2%; in assay [6] (setting [8]), 98% (active); in assay [6] (at 50.0 µM), 15%.
With `COc1ccc2c(c1)nc1cc(Cl)ccc1[n+]2C`, the growth inhibition in assay [1] (setting [7]) was 8%; in assay [1] (setting [8]), 97% (active); in assay [1] (at 50.0 µM), 82.2% (active); in assay [2] (setting [7]), 2%; in assay [2] (setting [8]), 95% (active); in assay [2] (at 50.0 µM), 52.5%. The growth inhibition in assay [3] (setting [7]) is -5%; in assay [3] (setting [8]), 97% (active); in assay [3] (at 50.0 µM), 74.1% (active); in assay [4] (setting [7]), 0%; in assay [4] (setting [8]), 97% (active); in assay [4] (at 50.0 µM), 64.4%. For the same molecule, the growth inhibition was 9% in assay [5] (setting [7]); 93% (active) in assay [5] (setting [8]); 86.3% (active) in assay [5] (at 50.0 µM); 5% in assay [6] (setting [7]); 97% (active) in assay [6] (setting [8]); 85.3% (active) in assay [6] (at 50.0 µM).
On to `CC(C)OC(=S)SSSC(=S)OC(C)C`, for which the growth inhibition in assay [1] (setting [7]) was 6%; in assay [1] (setting [8]), 99% (active); in assay [1] (at 50.0 µM) it was 99.5% (active); in assay [2] (setting [7]), 13%; in assay [2] (setting [8]), 99% (active); in assay [2] (at 50.0 µM), 99.5% (active). The growth inhibition is 9% in assay [3] (setting [7]); 98% (active) in assay [3] (setting [8]); 99.7% (active) in assay [3] (at 50.0 µM); 0% in assay [4] (setting [7]); 97% (active) in assay [4] (setting [8]); 68.2% in assay [4] (at 50.0 µM). The growth inhibition in assay [5] (setting [7]) is 6%; in assay [5] (setting [8]), 99% (active); in assay [5] (at 50.0 µM), 99.7% (active); in assay [6] (setting [7]) it was 9%; in assay [6] (setting [8]), 98% (active); in assay [6] (at 50.0 µM), 95.5% (active).
On to `C/C(=N/NC(=S)N1CCCCC1)c1cccc(/C(C)=N\NC(=S)N2CCCCC2)n1`, for which the growth inhibition is -13% in assay [1] (setting [7]); 93% (active) in assay [1] (setting [8]); 74.2% (active) in assay [1] (at 50.0 µM); -1% in assay [2] (setting [7]); 95% (active) in assay [2] (setting [8]); 88% (active) in assay [2] (at 50.0 µM). Further, the growth inhibition in assay [3] (setting [7]) is 6%; in assay [3] (setting [8]) it was 96% (active); in assay [3] (at 50.0 µM), 74.7% (active); in assay [4] (setting [7]) it was -10%; in assay [4] (setting [8]) it was 94% (active); in assay [4] (at 50.0 µM), 87.3% (active). For the same molecule, the growth inhibition in assay [5] (setting [7]) is 8%; in assay [5] (setting [8]), 94% (active); in assay [5] (at 50.0 µM) it was 90% (active); in assay [6] (setting [7]) it was -3%; in assay [6] (setting [8]), 95% (active); in assay [6] (at 50.0 µM), 88.2% (active).
For `CC(=O)OCC1OC(n2ncc3c(Sc4c([N+](=O)[O-])ncn4C)ncnc32)C(OC(C)=O)C1OC(C)=O` (stereo not given), the growth inhibition in assay [1] (setting [7]) was 23%; in assay [1] (setting [8]), 99% (active); in assay [1] (at 50.0 µM), 99.3% (active); in assay [2] (setting [7]), 25%; in assay [2] (setting [8]) it was 100% (active); in assay [2] (at 50.0 µM), 99.4% (active). In addition, the growth inhibition in assay [3] (setting [7]) is 47%; in assay [3] (setting [8]), 99% (active); in assay [3] (at 50.0 µM), 99.5% (active); in assay [4] (setting [7]), 2%; in assay [4] (setting [8]), 99% (active); in assay [4] (at 50.0 µM), 99.4% (active). In addition, the growth inhibition in assay [5] (setting [7]) was 16%; in assay [5] (setting [8]), 99% (active); in assay [5] (at 50.0 µM), 99% (active); in assay [6] (setting [7]), 18%; in assay [6] (setting [8]) it was 99% (active); in assay [6] (at 50.0 µM), 98.8% (active).
Take `Cc1c2cc[n+]([O-])cc2c(C)c2c1oc1ccccc12`: the growth inhibition in assay [1] (setting [7]) was 65%; in assay [1] (setting [8]), 99% (active); in assay [1] (at 50.0 µM) it was 50.5%; in assay [2] (setting [7]) it was 34%; in assay [2] (setting [8]), 98% (active); in assay [2] (at 50.0 µM), 46.6%. Moreover, the growth inhibition in assay [3] (setting [7]) was 13%; in assay [3] (setting [8]), 98% (active); in assay [3] (at 50.0 µM), 42.4%; in assay [4] (setting [7]), 23%; in assay [4] (setting [8]) it was 99% (active); in assay [4] (at 50.0 µM), 50.8%. For the same molecule, the growth inhibition was 32% in assay [5] (setting [7]); 99% (active) in assay [5] (setting [8]); 95.2% (active) in assay [5] (at 50.0 µM); 22% in assay [6] (setting [7]); 98% (active) in assay [6] (setting [8]); 55.1% in assay [6] (at 50.0 µM).
Take `CCOP(=O)(CCC(=O)[C@@]1(O)CC[C@H]2[C@@H]3CCC4=CC(=O)CC[C@]4(C)[C@H]3CC[C@@]21C)OCC`: the growth inhibition is 0% in assay [1] (setting [7]); 2% in assay [1] (setting [8]); 33.9% in assay [1] (at 50.0 µM); 1% in assay [2] (setting [7]); 5% in assay [2] (setting [8]); 5.55% in assay [2] (at 50.0 µM). The growth inhibition is 3% in assay [3] (setting [7]); 16% in assay [3] (setting [8]); 72.8% (active) in assay [3] (at 50.0 µM); -1% in assay [4] (setting [7]); 2% in assay [4] (setting [8]); 59.4% in assay [4] (at 50.0 µM). Moreover, the growth inhibition in assay [5] (setting [7]) is -2%; in assay [5] (setting [8]), -3%; in assay [5] (at 50.0 µM), 29.8%; in assay [6] (setting [7]) it was -4%; in assay [6] (setting [8]), 7%; in assay [6] (at 50.0 µM), 39.1%.
As to `CC(C)COC(=O)c1ccc(NC(=O)CCl)cc1`, the growth inhibition in assay [1] (setting [7]) is 0%; in assay [1] (setting [8]), 93% (active); in assay [1] (at 50.0 µM) it was 62.1%; in assay [2] (setting [7]), -1%; in assay [2] (setting [8]), 94% (active); in assay [2] (at 50.0 µM), 29.9%. The growth inhibition in assay [3] (setting [7]) is 2%; in assay [3] (setting [8]) it was 95% (active); in assay [3] (at 50.0 µM), 62.3%; in assay [4] (setting [7]), -7%; in assay [4] (setting [8]) it was 95% (active); in assay [4] (at 50.0 µM), 16.1%. Besides, the growth inhibition was 0% in assay [5] (setting [7]); 93% (active) in assay [5] (setting [8]); 10% in assay [5] (at 50.0 µM); 3% in assay [6] (setting [7]); 92% (active) in assay [6] (setting [8]); 67.8% in assay [6] (at 50.0 µM).
As for `COc1ccc(-c2cc(-c3ccc(OC)cc3OC)[n+](C)c(-c3ccc(OC)cc3OC)c2)cc1`, the growth inhibition was 97% (active) in assay [1] (setting [7]); 98% (active) in assay [1] (setting [8]); 90% (active) in assay [1] (at 50.0 µM); 98% (active) in assay [2] (setting [7]); 99% (active) in assay [2] (setting [8]); 93% (active) in assay [2] (at 50.0 µM). In addition, the growth inhibition was 98% (active) in assay [3] (setting [7]); 99% (active) in assay [3] (setting [8]); 86.2% (active) in assay [3] (at 50.0 µM); 97% (active) in assay [4] (setting [7]); 98% (active) in assay [4] (setting [8]); 88.2% (active) in assay [4] (at 50.0 µM). The growth inhibition in assay [5] (setting [7]) was 98% (active); in assay [5] (setting [8]), 99% (active); in assay [5] (at 50.0 µM) it was 81.8% (active); in assay [6] (setting [7]), 97% (active); in assay [6] (setting [8]) it was 99% (active); in assay [6] (at 50.0 µM), 93% (active).
In the case of `O=C(O)C1OC(Oc2ccc3oc4ccccc4c(=O)c3c2)C(O)C(O)C1O` (stereo not given), the growth inhibition in assay [1] (setting [7]) is -23%; in assay [1] (setting [8]), 91% (active); in assay [1] (at 50.0 µM), 48.8%; in assay [2] (setting [7]) it was 3%; in assay [2] (setting [8]) it was 33%; in assay [2] (at 50.0 µM), 40.2%. The growth inhibition is -1% in assay [3] (setting [7]); 48% in assay [3] (setting [8]); 30.8% in assay [3] (at 50.0 µM); 4% in assay [4] (setting [7]); 15% in assay [4] (setting [8]); 56.5% in assay [4] (at 50.0 µM). Also, the growth inhibition in assay [5] (setting [7]) was 10%; in assay [5] (setting [8]) it was 64%; in assay [5] (at 50.0 µM), 47.1%; in assay [6] (setting [7]), 7%; in assay [6] (setting [8]), 39%; in assay [6] (at 50.0 µM), 57.9%.
